The source made the active and inactive calls. Rule for the calls: active = hit-call score of the fitted dose curve at least 0.9, where 1 is the maximum; inactive = score below 0.9.

Read-out in the first test: Interleukin-1 alpha (IL1a), IL1A (gene 3552)
Briefly: BSK_KF3CT_IL1a: BioMAP Diversity Plus: KF3CT Assay for Interleukin-1 alpha (IL1a) Biomarker Activity (AID 2283070). The following applies: primary human keratinocytes with fibroblasts; actives raise or lower the signal. In a few lines: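 Chemicals were dosed onto co-cultured human keratinocytes and foreskin fibroblasts, IL-1a was quantified by ELISA at 24 h, and activity was fitted in both directions relative to DMSO controls.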
Turning to `O=C(O)COc1nc(Cl)c(Cl)cc1Cl`, the result was inactive.

As for `N#Cc1nn(-c2c(Cl)cc(C(F)(F)F)cc2Cl)c(N)c1S(=O)C(F)(F)F` (stereo unspecified), the result was inactive.

The AC50 is the midpoint of the concentration-response curve, whichever way the signal moves. On to `CC(C)Oc1cc(-n2nc(C(C)(C)C)oc2=O)c(Cl)cc1Cl`, for which the AC50 was 13.9 µM (active).

For the compound `CCOP(=S)(OCC)SCn1c(=O)oc2cc(Cl)ccc21`, the outcome was inactive.

For the compound `CCCC1COC(Cn2cncn2)(c2ccc(Cl)cc2Cl)O1` (stereo unspecified), the outcome was inactive.

Consider `COC(=O)C=C(C)OP(=O)(OC)OC`, for which the outcome was inactive.

In the case of `CCNc1nc(Cl)nc(NCC)n1`, the outcome was inactive.

As to `COc1ccc(C(c2ccc(OC)cc2)C(Cl)(Cl)Cl)cc1`, the AC50 was 7.74 µM (active).

As to `CCOC(=O)C(Cl)Cc1cc(-n2nc(C)n(C(F)F)c2=O)c(F)cc1Cl` (stereo unspecified), the result was inactive.

For `CCc1nn(C)c(C(=O)NCc2ccc(C(C)(C)C)cc2)c1Cl`, the AC50 was 29.5 µM (active).

As for `N#CC(CCc1ccc(Cl)cc1)(Cn1cncn1)c1ccccc1` (stereo unspecified), the outcome was inactive.

Regarding `CN(C)C(=S)SSC(=S)N(C)C`, the AC50 was 6.44 µM (active).

Regarding `CNC(=S)S`, the result was inactive.

Turning to `CON(C)C(=O)Nc1ccc(Cl)c(Cl)c1`, the result was inactive.

With `Cc1ccc(-c2c(Cl)nc(C#N)n2S(=O)(=O)N(C)C)cc1`, the result was inactive.

As for `COc1nc(NC(C)C)nc(NC(C)C)n1`, the result was inactive.

Turning to `CC(C)(C)c1ccc(CSc2cnn(C(C)(C)C)c(=O)c2Cl)cc1`, the AC50 is 6.93 µM (active).

For the compound `COC(=O)N(OC)c1ccccc1COc1ccn(-c2ccc(Cl)cc2)n1`, the AC50 was 3.97 µM (active).

For `N#Cc1cc(Br)c(O)c(Br)c1`, the outcome was inactive.

`COP(=S)(OC)Oc1nc(Cl)c(Cl)cc1Cl`: the outcome was inactive.

For `CCCCNC(=O)n1c(NC(=O)OC)nc2ccccc21`, the half-maximal activity concentration (AC50) was 20 µM (active).

As to `CC(Oc1ccc(Cl)cc1Cl)C(=O)O` (stereo unspecified), the outcome was inactive.

For the compound `O=C(Nc1ccccc1)Nc1ccnc(Cl)c1`, the outcome was inactive.

Regarding `CC1=C(C(=O)Nc2ccccc2)SCCO1`, the outcome was inactive.

For the compound `CCOc1cc(Oc2ccc(C(F)(F)F)cc2Cl)ccc1[N+](=O)[O-]`, the AC50 is 6.07 µM (active).

On to `Fc1ccc(Oc2ccnc3cc(Cl)cc(Cl)c23)cc1`, for which the outcome was inactive.

As to `CCCCC(CC)COC(=O)c1ccccc1C(=O)OCC(CC)CCCC` (stereo unspecified), the result was inactive.

Read-out in another test: TIMP metallopeptidase inhibitor 2 (TIMP2), TIMP2 (gene 7077)
Briefly: BSK_KF3CT_TIMP2: BioMAP Diversity Plus: KF3CT Assay for TIMP metallopeptidase inhibitor 2 (TIMP2) Biomarker Activity (AID 2283071). The settings on record: primary human keratinocytes with fibroblasts; actives raise or lower the signal. The method, boiled down: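 Human primary keratinocyte/foreskin fibroblast co-culture dosed with chemical and sampled at 24 h. TIMP-2 levels quantified by ELISA; bidirectional fitting against DMSO negative control as baseline.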
For the compound `O=C(O)COc1nc(Cl)c(Cl)cc1Cl`, the outcome was inactive.

As for `N#Cc1nn(-c2c(Cl)cc(C(F)(F)F)cc2Cl)c(N)c1S(=O)C(F)(F)F` (stereo unspecified), the outcome was inactive.

Turning to `CC(C)Oc1cc(-n2nc(C(C)(C)C)oc2=O)c(Cl)cc1Cl`, the outcome was inactive.

For the compound `CCOP(=S)(OCC)SCn1c(=O)oc2cc(Cl)ccc21`, the outcome was inactive.

On to `CCCC1COC(Cn2cncn2)(c2ccc(Cl)cc2Cl)O1` (stereo unspecified), for which the outcome was inactive.

On to `COC(=O)C=C(C)OP(=O)(OC)OC`, for which the outcome was inactive.

For the compound `CCNc1nc(Cl)nc(NCC)n1`, the outcome was inactive.

Regarding `COc1ccc(C(c2ccc(OC)cc2)C(Cl)(Cl)Cl)cc1`, the result was inactive.

`CCOC(=O)C(Cl)Cc1cc(-n2nc(C)n(C(F)F)c2=O)c(F)cc1Cl` (stereo unspecified): the outcome was inactive.

For the compound `CCc1nn(C)c(C(=O)NCc2ccc(C(C)(C)C)cc2)c1Cl`, the half-maximal activity concentration (AC50) is 27.7 µM (active).

With `N#CC(CCc1ccc(Cl)cc1)(Cn1cncn1)c1ccccc1` (stereo unspecified), the result was inactive.

On to `CN(C)C(=S)SSC(=S)N(C)C`, for which the AC50 was 6.4 µM (active).

Consider `CNC(=S)S`, for which the result was inactive.

Consider `CON(C)C(=O)Nc1ccc(Cl)c(Cl)c1`, for which the result was inactive.

`Cc1ccc(-c2c(Cl)nc(C#N)n2S(=O)(=O)N(C)C)cc1`: the result was inactive.

For the compound `COc1nc(NC(C)C)nc(NC(C)C)n1`, the result was inactive.

Take `CC(C)(C)c1ccc(CSc2cnn(C(C)(C)C)c(=O)c2Cl)cc1`: the AC50 is 22.9 µM (active).

Consider `COC(=O)N(OC)c1ccccc1COc1ccn(-c2ccc(Cl)cc2)n1`, for which the result was inactive.

With `N#Cc1cc(Br)c(O)c(Br)c1`, the result was inactive.

`COP(=S)(OC)Oc1nc(Cl)c(Cl)cc1Cl`: the result was inactive.

Take `CCCCNC(=O)n1c(NC(=O)OC)nc2ccccc21`: the outcome was inactive.

Consider `CC(Oc1ccc(Cl)cc1Cl)C(=O)O` (stereo unspecified), for which the result was inactive.

Consider `O=C(Nc1ccccc1)Nc1ccnc(Cl)c1`, for which the outcome was inactive.

Regarding `CC1=C(C(=O)Nc2ccccc2)SCCO1`, the result was inactive.

In the case of `CCOc1cc(Oc2ccc(C(F)(F)F)cc2Cl)ccc1[N+](=O)[O-]`, the outcome was inactive.

As to `Fc1ccc(Oc2ccnc3cc(Cl)cc(Cl)c23)cc1`, the result was inactive.

Regarding `CCCCC(CC)COC(=O)c1ccccc1C(=O)OCC(CC)CCCC` (stereo unspecified), the outcome was inactive.

Read-out in another test: Transforming growth factor beta 1 (TGFb1), TGFB1 (gene 7040)
Briefly: BSK_KF3CT_TGFb1: BioMAP Diversity Plus: KF3CT Assay for Transforming growth factor beta 1 (TGFb1) Biomarker Activity (AID 2283072). The settings on record: primary human keratinocytes with fibroblasts; actives raise or lower the signal. In a few lines: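 Human keratinocyte plus foreskin fibroblast primary co-culture, dosed with chemical for 24 h. TGF-b1 quantified by ELISA. Activity fitted bidirectionally against DMSO negative control as baseline.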
Regarding `O=C(O)COc1nc(Cl)c(Cl)cc1Cl`, the result was inactive.

As for `N#Cc1nn(-c2c(Cl)cc(C(F)(F)F)cc2Cl)c(N)c1S(=O)C(F)(F)F` (stereo unspecified), the outcome was inactive.

Regarding `CC(C)Oc1cc(-n2nc(C(C)(C)C)oc2=O)c(Cl)cc1Cl`, the result was inactive.

Regarding `CCOP(=S)(OCC)SCn1c(=O)oc2cc(Cl)ccc21`, the result was inactive.

With `CCCC1COC(Cn2cncn2)(c2ccc(Cl)cc2Cl)O1` (stereo unspecified), the outcome was inactive.

Turning to `COC(=O)C=C(C)OP(=O)(OC)OC`, the result was inactive.

Turning to `CCNc1nc(Cl)nc(NCC)n1`, the outcome was inactive.

With `COc1ccc(C(c2ccc(OC)cc2)C(Cl)(Cl)Cl)cc1`, the outcome was inactive.

As to `CCOC(=O)C(Cl)Cc1cc(-n2nc(C)n(C(F)F)c2=O)c(F)cc1Cl` (stereo unspecified), the result was inactive.

As for `CCc1nn(C)c(C(=O)NCc2ccc(C(C)(C)C)cc2)c1Cl`, the result was inactive.

On to `N#CC(CCc1ccc(Cl)cc1)(Cn1cncn1)c1ccccc1` (stereo unspecified), for which the outcome was inactive.

As to `CN(C)C(=S)SSC(=S)N(C)C`, the concentration at half-maximal activity (AC50) was 8.71 µM (active).

With `CNC(=S)S`, the result was inactive.

Take `CON(C)C(=O)Nc1ccc(Cl)c(Cl)c1`: the outcome was inactive.

Turning to `Cc1ccc(-c2c(Cl)nc(C#N)n2S(=O)(=O)N(C)C)cc1`, the result was inactive.

Turning to `COc1nc(NC(C)C)nc(NC(C)C)n1`, the result was inactive.

Turning to `CC(C)(C)c1ccc(CSc2cnn(C(C)(C)C)c(=O)c2Cl)cc1`, the outcome was inactive.

Regarding `COC(=O)N(OC)c1ccccc1COc1ccn(-c2ccc(Cl)cc2)n1`, the outcome was inactive.

For `N#Cc1cc(Br)c(O)c(Br)c1`, the result was inactive.

Consider `COP(=S)(OC)Oc1nc(Cl)c(Cl)cc1Cl`, for which the result was inactive.

For `CCCCNC(=O)n1c(NC(=O)OC)nc2ccccc21`, the result was inactive.

As for `CC(Oc1ccc(Cl)cc1Cl)C(=O)O` (stereo unspecified), the outcome was inactive.

Turning to `O=C(Nc1ccccc1)Nc1ccnc(Cl)c1`, the result was inactive.

`CC1=C(C(=O)Nc2ccccc2)SCCO1`: the result was inactive.

In the case of `CCOc1cc(Oc2ccc(C(F)(F)F)cc2Cl)ccc1[N+](=O)[O-]`, the result was inactive.

On to `Fc1ccc(Oc2ccnc3cc(Cl)cc(Cl)c23)cc1`, for which the result was inactive.

Consider `CCCCC(CC)COC(=O)c1ccccc1C(=O)OCC(CC)CCCC` (stereo unspecified), for which the outcome was inactive.

Values taken from PubChem BioAssay (EPA / NIEHS).
